# Assay results published in PubChem BioAssay.
# Activity calls are given as the source filed them.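 The calls were made as follows: active = inhibition above 20% together with a positive visual image hit; inconclusive = visual image hit but inhibition not above 20%; inactive = no visual image hit.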
# Experiment: inhibitors of TNFa-induced NFkB p65 translocation, primary screen, imaging, HUVEC, MLSMR starter and 10KST1 sets (AID 438);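 also: compound added about 3h40 before a 20 min TNFalpha stimulation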;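 as to inhibition: signal is the nuclear over cytoplasmic p65 intensity ratio per well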
# Details: HUVEC TNFa-induced p65 nuclear translocation; cell count: measured here: nuclei count (cytotoxicity indicator), at 2.08 µM; inhibition: at 2 µM, stronger effect = higher value, 0% TNFa-plus-vehicle, 100% no-TNFa wells
Compound,inhibition,cell count
CCN1CCCC1Cn1cnc2c([nH]c3ccc(C)cc32)c1=O (stereo not drawn),-6.8% (inactive),319
CCOC(=O)CSc1nc(N)c(C#N)c(-c2ccc(OC)cc2)c1C#N,1.6% (inactive),475
CCOC(=O)CC1=C(C(=O)OCC)C(c2cc(OC)c(OC)cc2OC)C(C#N)=C(N)O1 (stereo not drawn),-10% (inactive),433
CCCOc1ccc(/C(O)=C2/C(=O)C(=O)N(CCN(C)C)C2c2ccncc2)cc1 (stereo not drawn),-4.1% (inactive),434
CN=C1c2c(-c3ccccc3)c3cc(OC)ccc3n2CCN1C,-21.3% (inactive),531
COCCOC(=O)C1=C(C)NC(SCC(=O)NC(C)(C)C)=C(C#N)C1c1ccco1 (stereo not drawn),-11.5% (inactive),364
c1ccc(-c2nnc3n2N=C(c2ccc4c(c2)OCO4)CS3)nc1,-5% (inactive),626
C=COC(=O)CSc1nc(-c2cccs2)ccc1C#N,-10.8% (inactive),659
Cn1c(=O)oc2cc(C(=O)c3ccccc3)ccc21,-7.7% (inactive),442
CCOc1nc(SCCOc2ccc(C)cc2)nc(N(C)C)n1,-10.2% (inactive),346
Cc1ccc(CC2CC(=O)N(c3ccc4c(c3)OCCO4)C2=O)cc1 (stereo not drawn),-11% (inactive),482
COC(=O)Cn1cc(C(=O)OC)cc(Br)c1=O,-0.8% (inactive),507
CCN(CC)CCNC(=O)c1c(C)oc2cc(Br)c(OC)cc12,-8.7% (inactive),496
N=c1c2c(-c3ccccc3)c(-c3ccccc3)n(Cc3ccccc3)c2ncn1CCCn1ccnc1,-6.7% (inactive),551
Cc1cc(C)nc(N(C#N)S(=O)(=O)c2ccccc2Cl)n1,-11.5% (inactive),352
CC1(C)Cc2c(sc3nc(SCC#N)n(C4CCCCC4)c(=O)c23)CO1,-10.8% (inactive),633
CN1CCN(C(=O)CSc2nc(-c3cccs3)ccc2C#N)CC1,-11.3% (inactive),625
O/N=C1\CCc2cc(Cl)ccc21,-4% (inactive),384
CC(C)CC(C(=O)O)C(C)CC(=O)Nc1ccn(-c2ccccc2)n1 (stereo not drawn),-19.4% (inactive),345
CCCOc1ccc(N2C(=O)CC(N(CCC)C(=O)CCC(=O)O)C2=O)cc1 (stereo not drawn),-11.6% (inactive),468

Compound,inhibition,cell count
CCCCC(C(=O)O)C(C)CC(=O)Nc1cccc(C(=O)O)c1 (stereo not drawn),-4.4% (inactive),630
CC(C)C1Cc2c(C#N)c(N)n(C)c(=S)c2CO1 (stereo not drawn),1.3% (inactive),548
O=C(O)CC(NC(=O)COc1ccc(Cl)cc1Cl)C(=O)O (stereo not drawn),-19.5% (inactive),629
O=C1C(=O)N(CCN2CCOCC2)C(c2ccccn2)/C1=C(/O)c1ccccc1 (stereo not drawn),-4.7% (inactive),382
C=CCOC(=O)C1=C(C)NC(SCC(=O)N(CC)CC)=C(C#N)C1c1ccco1 (stereo not drawn),-9.9% (inactive),361
CN1CCc2c(sc3ncn4nc(-c5ccccc5O)nc4c23)C1,-12.5% (inactive),519
CN(C)c1ccc(-c2nn3c(-c4ccc(Cl)cc4)nnc3s2)cc1,-7.8% (inactive),615
O=c1oc2c3c4c(cc2c(C(F)(F)F)c1CCN1CCOCC1)CCCN4CCC3,-1% (inactive),507
c1ccc(N2CCN(c3nc(-c4ccccn4)nc4ccccc34)CC2)cc1,-5.1% (inactive),493
Fc1ccc2[nH]c3c(N4CCN(Cc5ccc6c(c5)OCO6)CC4)ncnc3c2c1,-4.5% (inactive),523
COc1ccc(OCC(=O)N2CCN(C(=O)c3cccc4ccccc34)CC2)cc1,-2.6% (inactive),413
C=CCc1cccc(/C=N/c2ncn[nH]2)c1O,-9% (inactive),470
COc1cccc2c(=O)c(SC(F)(F)C(F)C(F)(F)F)c(C)[nH]c12 (stereo not drawn),-0.8% (inactive),311
C=CCOc1nc2c(c(=O)n(Cc3ccc(Cl)c(Cl)c3)c(=O)n2C)n1C,0.8% (inactive),654
COCCNc1cc(C)c(C#N)c2nc3ccccc3n12,2.6% (inactive),564
CC(C)(C)c1cccc(/C=N/O)c1O,-19.1% (inactive),519
O=C(O)C1CSCN1S(=O)(=O)c1cccc2nsnc12 (stereo not drawn),-8.4% (inactive),539
CCN=C1SC(C(=O)Nc2ccc(Cl)c(Cl)c2)CC(=O)N1CC (stereo not drawn),-0.4% (inactive),388
CC1CN(c2oc(-c3cccs3)nc2C#N)CC(C)O1 (stereo not drawn),-13.6% (inactive),437
